BAZ2B block: blocks human BAZ2B; Q9UIF8; AlphaScreen BAZ2B-H3K14Ac peptide displacement; Potency, µM (titrated, usually from 114 µM), for the others: at the highest dose activity change, negative = inhibition, usual class: inhibitors; 360,000 tested, 4.4% active; further: on the % scale 0 is the no-effect control and ±100 the full control effect; nearly all actives have a fitted effect of over 60% in size
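BAZ2B (50 nM) with biotin-H3(5-23)K14Ac peptide (50 nM) in PBS pH 7.4, 0.01% Tween-20, preformed 30 min, then compound 30 min at room temperature; top concentration 110uM. AlphaScreen streptavidin donor/nickel chelate acceptor beads (10 ug/mL final), 20 min dark, signal read.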
L3MBTL1 inh: inhibitors of human L3MBTL1 | AlphaScreen L3MBTL1–H3K9me1 peptide binding | Potency, µM (series often up to 57.1 µM), for inactives: top-dose activity, negative = inhibition, usual class: inhibitors | 230,000 tested, 0.66% active; further: on the % scale 0 is the no-effect control and ±100 the full control effect; nearly all actives have a fitted effect of over 60% in size
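AlphaScreen assay: L3MBTL1 (50 nM final) was preincubated 30 min at room temperature with biotinylated H3(1-15)K9me1 peptide (75 nM final), then 30 min with library compounds; streptavidin donor and nickel chelate acceptor beads (10 ug/mL final) added, 30 min dark.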
HP1b chromo inh: HP1-beta chromodomain-methylated histone interaction inhibition | AID 540317 | AlphaScreen HP1-beta / biotin-H3K9me3 peptide binding | 390,000 tested, 0.56% active | Potency, µM (top dose mostly 114 µM), for inactives: at the highest dose activity change, negative = inhibition, usual class: inhibitors; further: nearly all actives have a fitted effect of over 70% in size
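AlphaScreen: HP1-beta (50 nM) preformed 30 min with biotin-H3(1-18)K9me3 peptide (50 nM) in PBS pH 7.4, 0.01% Tween-20. Compound added for 30 min at RT, then streptavidin donor/nickel chelate acceptor beads (10 ug/mL) for 30 min.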
JMJD2A Tudor: inhibitors of human JMJD2A Tudor domain; AID 504339; O75164; Potency, µM (top dose mostly 114 µM), inactives show at the highest dose activity change, negative = inhibition, actives largely listed as inhibitors; 390,000 tested, 4.4% active; AlphaScreen JMJD2A-Tudor / H3K4me3 peptide binding; further: on the % scale 0 is the no-effect control and ±100 the full control effect; nearly all actives have a fitted effect of over 50% in size
G9a block: inhibitors of human histone lysine methyltransferase G9a; Q96KQ7; G9a H3K9 monomethylation, AlphaScreen, 2 h; Potency, µM (highest dose often 102 µM), for the others: at the highest dose activity, negative = inhibition, hits mostly inhibitors; 350,000 tested, 8.8% active; further: on the % scale 0 is the no-effect control and ±100 the full control effect; nearly all actives have a fitted effect of over 75% in size
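Signal arises when biotinylated H3K9 peptide, once monomethylated, bridges streptavidin donor and antibody-captured acceptor beads. Enzyme at 20 nM was preincubated 15 min with test compounds; peptide 500 nM and SAM 20 uM then reacted for 2 h.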
The depositor's hits bear a star; ? = inconclusive; . = no result given; [ ] = remark or other dose. Most compounds without a hit are left out; they make up all but 11% or so of the library. The call rests on the fitted dose curve; in most records, active means well fitted inhibition curve with a large enough effect; inconclusive means small, poorly fitted or top-dose-only effect; inactive means no such curve, though single readings can be large or run the other way. Potency means the concentration at half of the fitted maximal effect.

SMILES	BAZ2B block	L3MBTL1 inh	HP1b chromo inh	JMJD2A Tudor	G9a block
CN(C(=O)CCNC(=O)Cn1cnc2ccccc2c1=O)c1ccccc1F	0%	.	0%	-10%	21%
O=C(CNCc1ccco1)Nc1ccccc1-n1cccc1	?	11%	-9%	?	13µM*
CC(=O)c1cccc(NC(=O)NC(C)c2ccc3c(c2)OCO3)c1 (stereo not drawn)	-5%	.	52%	0%	57%
Oc1ccc(/C=N/NC(=S)N2CCOCC2)cc1	-3%	-1%	-3%	-35%	50µM*
COc1ccc(C(=O)NC(=S)NNC(=O)c2ccc(O)cc2)cc1[N+](=O)[O-]	6%	.	6%	-18%	32µM*
Oc1ccc(CN2CCC(Cc3ccccc3)CC2)c2cccnc12	20µM*	.	17%	25µM*	35µM*
COC(=O)[C@@H]1[C@@H]2C[C@H]3c4[nH]c5ccccc5c4CCN3C[C@@H]2CC[C@@H]1O	.	.	.	.	24%[59 µM]
Cc1oc(-c2cccc3ccccc23)nc1CN1CCN(c2ncnc3ccccc23)CC1	?	-13%	?	?	45µM*
O=C(NC(C(=O)c1ccccc1)n1c(=O)cc[nH]c1=S)c1ccccc1 (stereo not drawn)	1%	3%	37%	?	14µM*
Cc1cc(C)n(-c2nc(N(c3ccccc3)c3ccccc3)nc(-n3nc(C)cc3C)n2)n1	-10%	4µM*	-4%	?	20%[59 µM]
COc1ccccc1N1CCN(C(=O)CCC(=O)Nc2nnc(CC(C)C)s2)CC1	2%	.	23%	-21%	-8%
Cc1cc(Cl)c(OCCCCN2CCOCC2)c(Br)c1	50µM*	-7%	?	3.5µM*	?
O=[N+]([O-])c1cc(/C=N/N2CCN(c3ccccc3)CC2)ccc1Cl	?	-9%	38%	-3%	-18%[59 µM]
CCNC(=O)CSc1nnc(CN2CCCCCC2=O)n1-c1ccccn1	.	7%	2%	-1%[57.1 µM]	14%
CC(C)(C)OC(=O)Cc1nnc(CNC(=O)c2ccccc2)s1	.	.	.	-4%	.
COc1cc2[nH]c3c(N4CCN(c5ccc(Cl)cc5)CC4)ncnc3c2cc1OC	?	-10%	28%	-11%	-2%
COc1ccc(N2C(=O)CC(N3CCCCC3)C2=O)cc1 (stereo not drawn)	-16%	2%	57%	-14%	?
CC1(C)C=Cc2c(ccc3c2OC[C@H](c2ccc(O)cc2O)C3)O1	50µM*	-14%	-20%	50µM*	4%[2.33 µM]
NNC(=O)Nc1cccc(C(F)(F)F)c1	-2%	4%	56%	-6%	15%
CCOC(=O)c1c(C)oc2nc(C)nc(N3CCN(c4cccc(C(F)(F)F)c4)CC3)c12	-33%[57.1 µM]	.	21%	-8%	?
CC(C)Oc1ccc(CNC(=O)CCCn2c(=O)c3cccn3c3ccccc32)cc1	-7%	.	15%	-6%	-26%[59 µM]
CC1OC(OC2C(CO)OC(OC3C(CO)OC(O)C(O)C3O)C(O)C2O)C(O)C(O)C1NC1C=C(CO)C(O)C(O)C1O (stereo not drawn)	.	.	.	.	-20%[2.33 µM]
COc1ccc(Cl)cc1NC(=O)N1CCC(CN2CCc3ccccc3C2)CC1	-6%	.	72%	-17%	-29%[59 µM]
O=C1c2ccccc2-c2onc3ccc(NCCCn4ccnc4)c1c23	14µM*	.	?	50µM*	-26%[12.7 µM]
Cn1cc(O)nc1NC(=O)Nc1cccc(Cl)c1	.	.	.	.	-34%[2.33 µM]
SMILES	BAZ2B block	L3MBTL1 inh	HP1b chromo inh	JMJD2A Tudor	G9a block
CCOC(=O)c1nc(Nc2ccc(C(=O)O)cc2)c2ccccc2n1	-7%	3%	9%	28µM*	40µM*
O=c1[nH]c(/C=C/c2ccc(Cl)cc2Cl)c([N+](=O)[O-])c(=O)[nH]1	56µM*	-8%	6%	-21%	?
CN1C(=O)c2oc3ccccc3c(=O)c2C1c1cccnc1 (stereo not drawn)	.	.	22%	-19%	.
Cc1cnn(CCC(=O)NNC(=S)Nc2ccc(F)cc2)c1	3%	-1%	?	-9%	-1%
Cc1ccc(S(=O)(=O)c2cc(O)ccc2O)cc1C	-9%	.	-35%	-21%	50µM*
CCOC(=O)Cc1nnc(NC(=O)c2ncn[nH]2)s1	8.9µM*	.	14%	2µM*	?
Fc1ccc(C(NCCc2ccc(Cl)cc2)c2nnc(-c3ccccc3Cl)o2)cc1 (stereo not drawn)	70%	.	92%	50%	116%[59 µM]
O=C(O)c1cccc(NC(=S)N/N=C/c2ccccn2)c1	3.5µM*	20µM*	14%	25µM*	50µM*
Cc1ccccc1C(=O)Nc1ccccc1N1CCN(C(=O)c2ccccc2)CC1	-23%	.	31%	-14%	51%
COc1cc(S(=O)(=O)N(Cc2cccnc2)Cc2ccco2)ccc1-n1cnnn1	56µM*	-8%	-1%	28µM*	5.6µM*
Cc1oc(-c2ccc(C(F)(F)F)cc2)nc1CN(Cc1ccccn1)C[C@@H]1CCC(=O)N1	?	-7%	30%	-23%	?
CS(=O)(=O)c1ccccc1-c1nnc(NC(=O)Cc2ccccc2)o1	25µM*	.	8%	79µM*	?
COCCn1c(SCC(=O)c2ccc(F)cc2)nc2cc(C(=O)NC3CCCC3)ccc2c1=O	4%	.	25%	-7%	8%[59 µM]
CN(C)CCCNc1cc(N2CCN(C3CCCCC3)CC2)c2noc3c2c1C(=O)c1ccccc1-3	20µM*	.	?	35µM*	?
CCN(CC)S(=O)(=O)c1ccc(O)c(NC(=O)c2cc(-c3cc(OC)c(OC)c(OC)c3)nc3ccccc23)c1	-21%	.	-36%	?	7.9µM*
CC(NC(=O)NCCCn1ccnc1)(C(F)(F)F)C(F)(F)F	-9%	5%	27%	-8%	-13%[59 µM]
CCCOc1ccc(/C(O)=C2/C(=O)C(=O)N(CCOC)C2c2cccnc2)cc1 (stereo not drawn)	-9%	14%	.	.	?
CCc1ccc(NC(=O)CSc2nc3c(c(=O)[nH]2)CN(Cc2ccc(C)cc2)CC3)cc1	-24%	.	60%	-6%	-3%[59 µM]
O=C(CNC(=O)c1ccc(Cl)cc1)NCCCn1ccnc1	79µM*	-8%	19%	7%[57.1 µM]	-37%
CCC1(c2ccccc2)NC(=O)N(CC(=O)NNC(=O)c2ccc(F)cc2)C1=O (stereo not drawn)	7%	2%	32%	-14%	6.3µM*
CN1CCN(C(=O)c2cc(=O)c3cc(Cl)cc(Cl)c3o2)CC1	3%	.	56%	-25%	7%
CCSc1nc2cc(S(=O)(=O)N3CCOCC3)ccc2o1	.	4%	?	28µM*	.
COc1cccc(Cn2cnc3c(NS(=O)(=O)c4cc(Cl)ccc4Cl)c(C)c(C)cc32)c1	-1%	-5%	17%	-14%	8.9µM*
O=[N+]([O-])c1ccc(O)c(C=Nc2cccc3ccccc23)c1	-11%	3%	-11%	-21%	50µM*
COc1cc(C(=O)NC(=S)NNC(=O)[C@H]2C[C@@H]2c2ccccc2)cc(OC)c1OC	-1%	-4%	15%	-24%	40µM*

Bioassay records deposited in PubChem BioAssay by National Center for Advancing Translational Sciences (NCATS).
